Inconclusive results are not listed. Entries that show only a call come without a potency. Activity calls are given as the source filed them. Calls follow the shape of the dose curve; as a rule, active = well fitted inhibition curve with a large enough effect in the repeat runs; inconclusive = weak or mixed curves; inactive = no such curve, though single readings can be large or run the other way.
Each molecule was assayed against Cytochrome P450 1A2 (Homo sapiens) (UniProt P05177) (assay: Cytochrome P450 Family 1 Subfamily A Member 2 (CYP1A2) small molecule antagonists: luciferase reporter qHTS assay (AID 1671199; also: nearly all actives have a fitted effect of over 50% in size)). Conditions: P450-Glo CYP1A2 enzyme, luciferin luminescence, 1 h; series mostly up to 53 µM.
Chain of Cytochrome P450 1A2 (Homo sapiens) (P05177 whole entry, looked up): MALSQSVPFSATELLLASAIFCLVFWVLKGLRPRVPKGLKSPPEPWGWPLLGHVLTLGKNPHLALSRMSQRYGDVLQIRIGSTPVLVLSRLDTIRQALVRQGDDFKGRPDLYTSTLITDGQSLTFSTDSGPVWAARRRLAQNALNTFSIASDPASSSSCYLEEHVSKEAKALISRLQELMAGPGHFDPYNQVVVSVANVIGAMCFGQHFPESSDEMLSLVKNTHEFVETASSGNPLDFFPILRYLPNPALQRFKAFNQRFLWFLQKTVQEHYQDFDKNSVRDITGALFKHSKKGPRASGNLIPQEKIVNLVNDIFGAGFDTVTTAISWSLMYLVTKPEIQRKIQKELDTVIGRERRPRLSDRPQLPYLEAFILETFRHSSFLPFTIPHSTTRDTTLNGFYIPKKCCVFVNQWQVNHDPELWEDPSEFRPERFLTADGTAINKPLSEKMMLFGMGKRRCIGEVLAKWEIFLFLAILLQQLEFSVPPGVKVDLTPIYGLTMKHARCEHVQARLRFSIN
Outline: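 Room-temperature CYP1A2 reaction with proluciferin substrate: compounds added from DMSO, 10 min preincubation, NADPH regeneration for 1 h. Luciferin detection reagent then added; luminescence recorded as RLU.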
Potency is read from the fitted curve at half-maximal effect.

Row | Compound | Potency
1 | NC(N)=NS(=O)(=O)c1ccc(N)cc1 | inactive
2 | CO[Si](OC)(OC)OC | 31 µM (active)
3 | OCCN1C[C@H](O)[C@@H](O)[C@H](O)[C@H]1CO | inactive
4 | COc1cc(C)cc(O)c1 | 35.6 µM (active)
5 | C=CC(=O)OCCCCCC | inactive
6 | CC(C)(O)Cc1ccccc1 | inactive
7 | C=CCOCC(O)CS(=O)(=O)O (stereo not given) | inactive
8 | OC[C@H]1O[C@@H]2O[C@H]3[C@H](O)[C@@H](O)[C@@H](O[C@H]4[C@H](O)[C@@H](O)[C@@H](O[C@H]5[C@H](O)[C@@H](O)[C@@H](O[C@H]6[C@H](O)[C@@H](O)[C@@H](O[C@H]7[C@H](O)[C@@H](O)[C@@H](O[C@H]8[C@H](O)[C@@H](O)[C@@H](O[C@H]9[C@H](O)[C@@H](O)[C@@H](O[C@H]1[C@H](O)[C@H]2O)O[C@@H]9CO)O[C@@H]8CO)O[C@@H]7CO)O[C@@H]6CO)O[C@@H]5CO)O[C@@H]4CO)O[C@@H]3CO | inactive
9 | CCCCC=O | inactive
10 | CCCCCC[C@@H](CCC)C(=O)O | inactive
11 | CC(=O)c1ccc(C)cc1 | inactive
12 | NC(=O)CCCCC1CCSS1 (stereo not given) | inactive
13 | Cc1ccc(N)cc1[N+](=O)[O-] | 8.02 µM (active)
14 | CCCCNc1ccccc1 | inactive
15 | CC(=O)NC(Cc1ccccc1)C(=O)O (stereo not given) | inactive
16 | C=C(C)[C@@H]1CCC2=CC(=O)C[C@@H](C)[C@]2(C)C1 | inactive
17 | CNC(=O)c1c(I)c(NC(=O)CCCCC(=O)Nc2c(I)c(C(=O)O)c(I)c(C(=O)NC)c2I)c(I)c(C(=O)O)c1I | inactive
18 | COC(=O)CCCC(=O)O | inactive

Row | Compound | Potency
19 | Oc1ccc2c(c1)OC[C@@H](N1CCC(O)(c3ccc(F)cc3)CC1)[C@H]2O | 7.76 µM (active)
20 | OCc1ccccn1 | inactive
21 | CCCCCCOC(=O)CC(CC(=O)OCCCCCC)(OC(=O)CCC)C(=O)OCCCCCC | inactive
22 | CN(C)N=Nc1ccccc1 | inactive
23 | C=C(C)C(=O)OCCCCCCCCCCCCCCCCCC | inactive
24 | COc1ccc(NC(C)=O)cc1 | 36.5 µM (active)
25 | OCCCCCCO | 40.4 µM (active)
26 | c1cc(CN2CCCCC2)cc(OCCCNc2nc3ccccc3s2)c1 | inactive
27 | CC(C)CCCCCCN | inactive
28 | CCN(CC)C(=O)c1ccc(O)c(OC)c1 | inactive
29 | CCCCOCC(C)OCC(C)O (stereo not given) | inactive
30 | CC(C)c1ccc2oc3nc(N)c(C(=O)O)cc3c(=O)c2c1 | 17.4 µM (active)
31 | CC(C)[C@H](N)C(=O)OCCOCn1cnc2c(=O)[nH]c(N)nc21 | inactive
32 | COC(=O)C1=C(C)NC(C)=C(C(=O)OCC(C)=O)C1c1ccccc1[N+](=O)[O-] (stereo not given) | 2.45 µM (active)
33 | CC(C)[N+](C)(C)CC(O)COc1cccc2ccccc12 (stereo not given) | inactive
34 | CCCCc1ccc(N)cc1 | 35.6 µM (active)
35 | CCOC(=O)Cn1c(=O)sc2cccc(Cl)c21 | 5.03 µM (active)

Reference: PubChem BioAssay (Tox21)
